Most compounds without a hit are left out; they make up all but 2.3% or so of the library.
SENP7 block: SENP7 protease inhibitors, primary screen, biochemical, luminescence, uHTS; 330,000 tested, 1.5% active; inhibition, % at 5 µM; Sentrin-specific protease 7 (Homo sapiens), Q9BQF6; recombinant SENP7, Z-RLRGG-aminoluciferin luminescence, 40 min;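 active = inhibition above about 50% at the single test dose, limit read from the data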;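 note: plate controls were DMSO with enzyme for no effect and no enzyme buffer wells for full effect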
Target sequence (Q9BQF6 706-1050 limits assumed): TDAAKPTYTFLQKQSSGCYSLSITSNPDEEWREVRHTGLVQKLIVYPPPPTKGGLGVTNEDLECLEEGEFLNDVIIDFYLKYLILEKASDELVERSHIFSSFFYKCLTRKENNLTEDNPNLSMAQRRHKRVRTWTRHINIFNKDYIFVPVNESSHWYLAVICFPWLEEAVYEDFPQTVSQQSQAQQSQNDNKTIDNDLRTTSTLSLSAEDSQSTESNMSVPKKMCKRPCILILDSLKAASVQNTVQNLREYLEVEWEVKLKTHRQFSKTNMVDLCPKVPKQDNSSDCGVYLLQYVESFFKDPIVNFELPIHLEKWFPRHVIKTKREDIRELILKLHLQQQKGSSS
SENP8 block-1: human SENP8 protease inhibitors, primary screen, biochemical, fluorescence, Nedd8 protein substrate, uHTS. Sentrin-specific protease 8 (Homo sapiens), Q96LD8. recombinant SENP8. inhibition, % at 20 µM. 360,000 tested, 0.64% active. AID 602440, 2012; in the data active = inhibition mostly above about 40%, no sharp cut-off; inactive = mostly below about 27%
Target sequence (Q96LD8 whole entry, looked up): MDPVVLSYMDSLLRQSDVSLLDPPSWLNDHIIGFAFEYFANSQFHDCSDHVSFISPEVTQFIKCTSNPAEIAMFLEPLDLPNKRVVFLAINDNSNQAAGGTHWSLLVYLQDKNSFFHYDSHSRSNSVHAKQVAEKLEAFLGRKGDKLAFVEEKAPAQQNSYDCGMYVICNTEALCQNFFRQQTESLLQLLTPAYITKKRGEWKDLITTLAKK
SENP6 inh: SENP6 protease inhibitors, primary screen, biochemical, luminescence, uHTS; Sentrin-specific protease 6 (Homo sapiens), Q9GZR1; Recombinant SENP6 catalytic domain, aminoluciferin luminescence; inhibition, % at 10 µM; 330,000 tested, 1.8% active; AID 2599, 2010;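 active = inhibition above about 50% at the single tested dose, limit read from the data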;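 note: plate controls were DMSO wells with enzyme for no effect and DMSO wells lacking enzyme for full effect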
HSP90 refold inh: HSP90 inhibitors, primary screen, cell lysate, luminescence. Rabbit reticulocyte lysate, luciferase refolding luminescence, 3 h. inhibition, % at 5.6 µM. 290,000 tested, 0.91% active. AID 1789, 2009;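 active = inhibition above the screen-wide mean plus 3 SD, computed separately per campaign, cut at about 16% in these data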;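 note: 0% = DMSO wells and 100% = 60 µM geldanamycin wells; inhibitors lower the luminescence because luciferase stays unfolded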
SENP8 block-2: SENP8 protease inhibitors, primary screen, biochemical, luminescence; purified SENP8, Z-RLRGG-aminoluciferin cleavage; inhibition, % at 10 µM; 330,000 tested, 1.2% active; AID 2540, 2010; in the data active = inhibition above about 50%
LGR2 inh: inhibitors of bursicon-induced LGR2 CRE-luciferase signal, primary screen, cell-based, HEK293, CRE-luciferase reporter, bursicon stimulation; Drosophila bursicon receptor LGR2 (rickets); bursicon-stimulated, 4 h; inhibition, % at 9.99 µM; 380,000 tested, 0.35% active; AID 720647, 2013;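 active = drop in luminescence signal, shown as inhibition above about 50% in the replicate tests, limit read from the data, passing the limit was not always enough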;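 note: agonist challenge used bursicon conditioned medium at about half maximal strength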
Numbers without * were called inactive; · = not tested or not shown.

SMILES	SENP7 block	SENP8 block-1	SENP6 inh	HSP90 refold inh	SENP8 block-2	LGR2 inh
CN1C(=O)/C(=C/c2cccc([N+](=O)[O-])c2)C(=O)N1c1ccccc1	7	45*	-6	2	-1	0
CC(=O)Nc1ccc(-c2cc3ccccc3o2)cc1	51*	-253	49	6	10	·
Cc1ccc(-c2nnc(NCc3nc4ccccc4[nH]3)c3ccccc23)cc1S(=O)(=O)N(C)C	1	-63	4	-1	1	58*
C/C(=N\Nc1nc2c(s1)CCCC2)c1ccccc1	-3	6	-50	16*	5	·
COc1cccc(/C(C)=N/NC(=O)c2ccc(N(C)C)cc2)c1	45	-67	69*	4	55*	·
NC(=O)c1ccccc1N/C=C/C(=O)c1ccc(Cl)cc1Cl	·	-476	·	12	·	-9
COc1ccc(C2=NC(c3ccccc3)CO2)cc1 (stereo not drawn)	50*	·	70*	16*	63*	·
C[C@H](CO)N1C[C@H](C)[C@H](CN(C)Cc2ccccc2O)OCc2cn(nn2)CCCC1=O	·	·	·	·	·	-5
CCN=c1scc(-c2ccccc2)n1/N=C/c1ccccn1	52*	-20	63*	12	46	·
CC(C)C#Cc1ccc2c(c1)O[C@H](CN(C)C(=O)Cc1ccccn1)[C@@H](C)CN([C@@H](C)CO)S2(=O)=O	·	·	·	·	·	11
Cc1cccc(OCCCC(=O)Nc2ccc(S(=O)(=O)Nc3onc(C)c3C)cc2)c1C	-2	16	7	-2	15	·
Cc1cc(C)c(Cc2c(C)nc3c(C(=O)NCc4ccco4)cnn3c2C)c(C)c1	2	-255	-14	6	-6	56*
O=C(O)c1ccccc1NS(=O)(=O)c1ccc(N/N=C/c2ccc(O)c(O)c2)c([N+](=O)[O-])c1	·	53*	·	·	·	6
Cn1cnc(S(=O)(=O)N[C@H]2CC[C@@H](CC(=O)N3CCN(c4ccccc4)CC3)O[C@H]2CO)c1	·	·	·	·	·	2
COC1=CC(=O)c2nc(Cl)ccc2C1=O	·	88*	·	·	·	80*
CC(C)(C)c1ccc(OCc2ccc(C(=O)N/N=C/c3ccc(O)c(O)c3)cc2)cc1	5	-65	10	17*	-8	1
N#CC(C#N)=NNc1ccc(S(=O)(=O)N2CCCC2)cc1	-3	47*	2	-2	-9	47
CO[C@@H]1CN(C)C(=O)c2cc(NS(C)(=O)=O)ccc2OC[C@@H](C)N(C)C[C@@H]1C	·	·	·	·	·	3
CO[C@@H]1CN(C)C(=O)c2ccc(NC(=O)c3ccccc3F)cc2OC[C@H](C)N(C(C)=O)C[C@@H]1C	·	·	·	·	·	6
C[C@@H]1CN([C@@H](C)CO)C(=O)Cc2cc(NC(=O)Nc3ccc(F)cc3)ccc2O[C@H]1CN(C)Cc1ccc2c(c1)OCO2	·	·	·	·	·	17
Cn1nnnc1Sc1ncnc2scc(-c3ccc(C(F)(F)F)cc3)c12	-4	8	-8	·	-7	93*
CC(=O)N1CCc2c(sc(NC(=O)C3CC3)c2-c2nc3ccccc3s2)C1	26	-353	68*	-1	26	3
COC(=O)C1=C(C)N(Cc2ccc(C(F)(F)F)cc2)C(=NCC2CC2)NC1c1cccc(Cl)c1 (stereo not drawn)	·	·	·	·	·	57*
C[C@@H]1CCCCO[C@H](CN(C)CC2CCCCC2)[C@H](C)CN([C@@H](C)CO)C(=O)c2cc(NS(=O)(=O)c3ccccc3)ccc2O1	·	·	·	·	·	15
C(=Cc1cnc2ccccc2n1)c1ccc2c(c1)OCO2	·	-498	·	·	·	99*
SMILES	SENP7 block	SENP8 block-1	SENP6 inh	HSP90 refold inh	SENP8 block-2	LGR2 inh
C[C@@H]1CN([C@@H](C)CO)C(=O)c2cccc(NC(=O)Nc3ccc(C(F)(F)F)cc3)c2O[C@H]1CN(C)C(=O)Nc1ccc2c(c1)OCO2	·	·	·	·	·	1
COc1c(Cl)cc(C(=O)Nc2ccccc2-c2ccccc2)cc1Cl	-7	13	-10	-1	-1	·
COc1ccc2c3c([nH]c2c1)[C@H](CO)N(S(C)(=O)=O)CC31CCN(Cc2cccc(F)c2)CC1	·	·	·	·	·	-1
CC(=O)c1ccc(Nc2cc(C)nc3c(C)cc(C)cc23)cc1	-3	-388	10	2	2	99*
CCN1CCN(c2cc(C)c3cc(NC(=S)N4CC(C)CC(C)C4)ccc3n2)CC1 (stereo not drawn)	·	-379	·	6	·	-11
O=C(NCCO)c1ccc2nc(-c3ccco3)c(-c3ccco3)nc2c1	23	-192	56*	2	37	·
COc1ccc2oc(=O)c(-c3csc(Nc4ccc(O)cc4)n3)cc2c1	0	-9	3	-1	-2	-36
CSC1=NC=C(C#N)C2=NC(c3c(Cl)cccc3Cl)NN12 (stereo not drawn)	·	52*	·	·	·	·
CCC1(OC(=O)CN(C)C)C(=O)OCc2c1cc1n(c2=O)Cc2cc3c(N)cccc3nc2-1 (stereo not drawn)	·	-374	·	·	·	·
CCNC(=O)C[C@H]1CC[C@H]2[C@@H](COC[C@@H](O)CN2S(=O)(=O)c2ccc(Oc3ccccc3)cc2)O1	·	·	·	·	·	-4
COCOc1ccc(/C=C2/Oc3cc(OCOC)cc(OCOC)c3C2=O)c(OCOC)c1	-7	-233	-13	·	4	·
COc1ccc(S(=O)(=O)N(C)C[C@H]2OCCCC[C@@H](C)Oc3ccc(NC(=O)c4ccccc4)cc3C(=O)N([C@@H](C)CO)C[C@@H]2C)cc1	·	·	·	·	·	-1
CN(C)C(=O)C[C@H]1CC[C@H]2[C@@H](COC[C@H](O)CN2CC2CC2)O1	·	·	·	·	·	2
C[C@@H]1CCCCO[C@@H](CN(C)S(=O)(=O)c2cn(C)cn2)[C@@H](C)CN([C@@H](C)CO)C(=O)c2cc(NS(C)(=O)=O)ccc2O1	·	·	·	·	·	-12
COc1cccc(NC(=O)Cn2nnc(C(=O)Nc3ccccc3)c2N)c1	1	25	2	0	3	·
CCCN(C)C[C@H]1Oc2cc(C#Cc3ccccc3)ccc2S(=O)(=O)N([C@H](C)CO)C[C@@H]1C	·	·	·	·	·	-6
Cc1cc(O)ccc1N/C=C/c1onc(C)c1[N+](=O)[O-]	97*	26	87*	-6	47	-51
Oc1ccc(Nc2nc(N3CCCC3)c3ccccc3n2)cc1	-4	10	-12	1	-9	76*
C#CCN(C[C@@H]1[C@@H](OC(=O)NCC2CCCCC2)[C@@H](OC(=O)NCC2CCCCC2)Cn2c(=O)ccc(=O)n21)S(=O)(=O)c1ccc(C)cc1	·	-30	·	·	·	72*
C=C1C(=O)[C@@]23[C@H](O)C[C@@H]4C(C)(C)CC[C@H](O)[C@@]4(C)[C@@H]2CC[C@@H]1[C@H]3O	4	11	-4	-1	-3	59*
Cc1occc1C(=O)N/N=C/c1ccc2c(c1)OCO2	99*	3	100*	14	96*	-2
O=C(NC(=S)NNC(=O)c1ccccc1O)c1ccc([N+](=O)[O-])cc1	28	36	77*	-4	49	2
COc1ccccc1CNC(=O)C[C@H]1CC[C@H]2[C@@H](COC[C@@H](O)CN2Cc2cccc(-c3ccncc3)c2)O1	·	·	·	·	·	-20

Source: PubChem (several laboratories)
